Measurements as given in PubChem BioAssay (NCATS).
Records with an inconclusive call do not appear. Activity calls are given as the source filed them. Calls come from the whole dose curve; as a rule, active = well fitted inhibition curve with a large enough effect; inconclusive = small, poorly fitted or top-dose-only effect; inactive = flat fitted curve, though single readings scatter.

What was measured:
[1] = qHTS profiling for inhibitors of Plasmodium falciparum proliferation (AID 504749); note: nearly all actives have a fitted effect of over 60% in size;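 for activity, negative = inhibition: 0% = DMSO vehicle and full inhibition = artemisinin control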; settings: P. falciparum in erythrocytes, SYBR Green DNA, 72 h
Method in brief: (§1)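 In a 72 h erythrocytic culture (37 C, humidified, 5% CO2) at 2.5% hematocrit and 0.3% starting parasitemia, compounds were tested; SYBR Green I in detergent lysis buffer stained parasite DNA overnight.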

[2] = system: 3D7; assay: as above; settings: P. falciparum in erythrocytes, SYBR Green DNA, 72 h; series mostly up to 28.7 µM
Method in brief: as §1

[3] = system: AA1029; assay: as above; settings: P. falciparum in erythrocytes, SYBR Green DNA, 72 h; series mostly up to 28.7 µM
Method in brief: as §1

[4] = system: AS120; assay: as above; settings: P. falciparum in erythrocytes, SYBR Green DNA, 72 h; series mostly up to 28.7 µM
Method in brief: as §1

[5] = system: ATS189; assay: as above; settings: P. falciparum in erythrocytes, SYBR Green DNA, 72 h; series mostly up to 28.7 µM
Method in brief: as §1

[6] = system: ATS95; assay: as above; settings: P. falciparum in erythrocytes, SYBR Green DNA, 72 h; series mostly up to 28.7 µM
Method in brief: as §1

[7] = system: C2A; assay: as above; settings: P. falciparum in erythrocytes, SYBR Green DNA, 72 h; series mostly up to 28.7 µM
Method in brief: as §1

[8] = system: CP185; assay: as above; settings: P. falciparum in erythrocytes, SYBR Green DNA, 72 h; series mostly up to 28.7 µM
Method in brief: as §1

[9] = system: CP191; assay: as above; settings: P. falciparum in erythrocytes, SYBR Green DNA, 72 h; series mostly up to 28.7 µM
Method in brief: as §1

[10] = system: CP192; assay: as above; settings: P. falciparum in erythrocytes, SYBR Green DNA, 72 h; series mostly up to 28.7 µM
Method in brief: as §1

[11] = system: CP201; assay: as above; settings: P. falciparum in erythrocytes, SYBR Green DNA, 72 h; series mostly up to 28.7 µM
Method in brief: as §1

[12] = system: CP203; assay: as above; settings: P. falciparum in erythrocytes, SYBR Green DNA, 72 h; series mostly up to 28.7 µM
Method in brief: as §1

[13] = system: CP211; assay: as above; settings: P. falciparum in erythrocytes, SYBR Green DNA, 72 h; series mostly up to 28.7 µM
Method in brief: as §1

[14] = system: CP217; assay: as above; settings: P. falciparum in erythrocytes, SYBR Green DNA, 72 h; series mostly up to 28.7 µM
Method in brief: as §1

[15] = system: CP194; assay: as above; settings: P. falciparum in erythrocytes, SYBR Green DNA, 72 h; series mostly up to 28.7 µM
Method in brief: as §1

[16] = system: CP215; assay: as above; settings: P. falciparum in erythrocytes, SYBR Green DNA, 72 h; series mostly up to 28.7 µM
Method in brief: as §1

[17] = system: 7G8; assay: as above; settings: P. falciparum in erythrocytes, SYBR Green DNA, 72 h; series mostly up to 28.7 µM
Method in brief: as §1

[18] = at 28.7 µM (top of the series), parasite line A
[19] = at 28.7 µM (top of the series), parasite line B
Potency is the fitted concentration of half-maximal effect.

CC(C)=CCOc1ccc(/C=C/C(=O)c2ccc(OCC=C(C)C)cc2OCC(=O)O)cc1
inactive: activity, negative = inhibition [1, 18] -9.12% | activity, negative = inhibition [1, 19] -8.65% | Potency [2] | Potency [3] | Potency [4] | Potency [5] | Potency [6] | Potency [7] | Potency [8] | Potency [9] | Potency [10] | Potency [11] | Potency [12] | Potency [13] | Potency [14]

C#C[C@]1(OC(C)=O)CC[C@H]2[C@@H]3CCC4=C/C(=N/O)CC[C@@H]4[C@H]3CC[C@@]21CC
inactive: activity, negative = inhibition [1, 18] -6.98% | activity, negative = inhibition [1, 19] -15.6% | Potency [2] | Potency [3] | Potency [4] | Potency [5] | Potency [6] | Potency [7] | Potency [8] | Potency [9] | Potency [15] | Potency [11] | Potency [13] | Potency [16] | Potency [14]

CCCCNc1ccc(C(=O)OCCOCCOCCOCCOCCOCCOCCOCCOCCOC)cc1
inactive: activity, negative = inhibition ([1]; at 12.8 µM (top of the series), parasite line A) -21.5% | activity, negative = inhibition ([1]; at 12.8 µM (top of the series), parasite line B) -9.92% | Potency [2] | Potency [3] | Potency [4] | Potency [5] | Potency [6] | Potency [7] | Potency [8] | Potency [9] | Potency [10] | Potency [15] | Potency [11] | Potency [12] | Potency [13] | Potency [16] | Potency [14]

NCc1ccccc1Sc1ccccc1CO
inactive: activity, negative = inhibition [1, 18] 10.7% | activity, negative = inhibition [1, 19] -5.68% | Potency [2] | Potency [5] | Potency [7] | Potency [8] | Potency [9] | Potency [10] | Potency [11] | Potency [13] | Potency [16] | Potency [14]
active: Potency [17] 11.2 µM

COc1ccc(CCN(C)CCCN2CCc3cc(OC)c(OC)cc3CC2=O)cc1OC
inactive: activity, negative = inhibition [1, 18] -14.9% | activity, negative = inhibition [1, 19] -7.04% | Potency [2] | Potency [4] | Potency [5] | Potency [6] | Potency [7] | Potency [8] | Potency [9] | Potency [10] | Potency [15] | Potency [11] | Potency [13] | Potency [16] | Potency [14]

O=C(CCN1CCN2CCCC2C1)N1c2ccccc2Sc2ccc(Cl)cc21 (stereo not drawn)
inactive: activity, negative = inhibition [1, 18] -26.8% | activity, negative = inhibition [1, 19] -9.82% | Potency [8] | Potency [10] | Potency [15] | Potency [11] | Potency [13]
active: Potency [17] 8.91 µM

CCOC(=O)C(C#N)=C(c1ccccc1)c1ccccc1
inactive: activity, negative = inhibition [1, 18] 12.2% | activity, negative = inhibition [1, 19] -2.15% | Potency [2] | Potency [3] | Potency [4] | Potency [5] | Potency [6] | Potency [7] | Potency [8] | Potency [9] | Potency [15] | Potency [11] | Potency [13] | Potency [16] | Potency [14]

CCC(CC)(CC(=O)Nc1cccc(/C=C/c2nc(C3CCC3)cs2)c1)C(=O)O
inactive: activity, negative = inhibition [1, 18] -2.66% | activity, negative = inhibition [1, 19] -0.894% | Potency [2] | Potency [3] | Potency [4] | Potency [5] | Potency [6] | Potency [7] | Potency [8] | Potency [9] | Potency [10] | Potency [15] | Potency [11] | Potency [13] | Potency [16] | Potency [14]

CN(C)CCC[C@@]1(c2ccc(F)cc2)OCc2cc(C#N)ccc21
inactive: activity, negative = inhibition [1, 18] 3.06% | activity, negative = inhibition [1, 19] 6.35% | Potency [2] | Potency [17] | Potency [4] | Potency [5] | Potency [6] | Potency [7] | Potency [8] | Potency [10] | Potency [15] | Potency [11] | Potency [13] | Potency [14]

COc1ccc2c(c1)c1c3n2CCN(C)C3=NCC1
inactive: activity, negative = inhibition [1, 18] -3.91% | activity, negative = inhibition [1, 19] 11.3% | Potency [2] | Potency [3] | Potency [4] | Potency [5] | Potency [6] | Potency [7] | Potency [8] | Potency [9] | Potency [10] | Potency [15] | Potency [11] | Potency [12] | Potency [13] | Potency [16] | Potency [14]

O=C(O)CCc1nc2ccccc2[nH]1
active: Potency [2] 0.0045 µM

CC1=C(C(=O)O)N2C(=O)[C@@H](NC(=O)[C@H](N)c3ccccc3)[C@H]2SC1
inactive: activity, negative = inhibition [1, 18] 3.04% | Potency [2] | Potency [17] | Potency [3] | Potency [4] | Potency [5] | Potency [6] | Potency [7] | Potency [8] | Potency [9] | Potency [10] | Potency [15] | Potency [11] | Potency [12] | Potency [13] | Potency [16] | Potency [14]

Cc1cc(CC(=O)O)c(C)n1-c1ccc(Cl)cc1
active: Potency [17] 11.2 µM
inactive: Potency [2] | Potency [5] | Potency [6] | Potency [7] | Potency [8] | Potency [10] | Potency [15] | Potency [11] | Potency [13] | Potency [16]

CC(C)(Cc1c[nH]c2ccccc12)NCC(O)COc1ccccc1C#N (stereo not drawn)
active: Potency [17] 8.91 µM | Potency [3] 8.91 µM
inactive: Potency [10] | Potency [11] | Potency [16]

Clc1cccc(C(c2ccc3nc[nH]c3c2)n2ccnc2)c1 (stereo not drawn)
active: Potency ([1]; parasite line B) 10 µM | Potency [2] 11.2 µM | Potency [17] 5.01 µM | Potency [4] 11.2 µM | Potency [7] 10 µM | Potency [13] 12 µM
inactive: Potency [8]

CCN(CC)CCOC(=O)C1(c2ccccc2)CCCC1
active: Potency [3] 0.01 µM | Potency [8] 11.2 µM | Potency [12] 10.7 µM
inactive: activity, negative = inhibition [1, 18] -50.7% | activity, negative = inhibition [1, 19] -32% | Potency [4] | Potency [5] | Potency [6] | Potency [7] | Potency [9] | Potency [10] | Potency [14]
